# Laboratory results: the supplement of paper PMC10338343
# ± gives the standard deviation.
# System: EfPiwi piRISC loaded with L1MC piRNA (26 nt)
# Experiment: pre-steady-state target cleavage rate (min^-1); auxiliary factor: none (no Gtsf1); guide: L1MC piRNA 5'p-UAACUAAAUACUAUGCAAGCUGUAGG; higher = faster piRNA-guided slicing of the target
# Procedure, shortened: (§1)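 The pre-steady-state cleavage rate was calculated from a burst-and-steady-state fit. Data came from Cleave-'n-Seq, in which […] transcribed, DNA-blocked target RNA library was mixed with 1 nM active affinity-purified piRISC carrying one synthetic guide, with or without 500 nM GTSF1 partner protein, in HEPES–potassium acetate buffer at 33 °C for 0–8 or 0–960 min. Uncleaved targets were sequenced and normalised to depth and to weakly complementary targets, three trials were pooled, and k3 was capped at 0.0001 min^-1.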
row,Sequence,pre-steady-state target cleavage rate
1,UCCUGCUACAGCUUGGAUAGUAUUUACAAA,< 0.0001
2,UCCUGGAUGAGCUUGCAUAGUACUUUAGUUA,0.00423 ± 0.0036
3,UCCUGCUAGAGCUUGCAUAGUAUUUAGAAA,< 0.0001

# System: EfPiwi piRISC loaded with L1MC piRNA (26 nt)
# Experiment: pre-steady-state target cleavage rate (min^-1); auxiliary factor: 500 nM Ephydatia muelleri Gtsf1; guide: L1MC piRNA 5'p-UAACUAAAUACUAUGCAAGCUGUAGG; MIWI and MILI are mouse PIWI proteins and EfPiwi is from a freshwater sponge; tags in brackets are library labels; higher = faster piRNA-guided slicing of the target
# Procedure, shortened: as §1
row,Sequence,pre-steady-state target cleavage rate
1,UCCUGCUACAGCUUGGAUAGUAUUUACAAA,0.00306 ± 0.0026
2,UCCUGGAUGAGCUUGCAUAGUACUUUAGUUA,0.00806 ± 0.003
3,UCCUGCUAGAGCUUGCAUAGUAUUUAGAAA,0.00419 ± 0.0022
